# Data published in PubChem BioAssay (NCATS).
# Inconclusive results are not listed. Entries that show only a call come without a potency. Calls of active or inactive are those of the source. Calls follow the shape of the dose curve; as a rule, active = well fitted inhibition curve with a large enough effect; inconclusive = small, poorly fitted or top-dose-only effect; inactive = flat fitted curve, though single readings scatter.
# Test system: AA1029
# Assay: qHTS profiling for inhibitors of Plasmodium falciparum proliferation (AID 504749); also: nearly all actives have a fitted effect of over 60% in size
# Settings: P. falciparum in erythrocytes, SYBR Green DNA, 72 h; series mostly up to 28.7 µM
# Method in brief: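 Parasite proliferation within erythrocytes, 72 h exposure. Endpoint: SYBR Green I fluorescence after overnight lysis at room temperature. Controls: 0.29 uM artemisinin, DMSO.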
row,SMILES,Potency
1,COc1ccccc1OC(=O)Oc1ccccc1OC,inactive
2,C[C@@H]1O[C@@H](OC[C@H]2O[C@@H](Oc3c(-c4ccc(O)c(O)c4)oc4cc(O)cc(O)c4c3=O)[C@H](O)[C@@H](O)[C@@H]2O)[C@H](O)[C@H](O)[C@H]1O,inactive
3,CCCCCCCCCCCCCCCCCCO,inactive
4,CC1CCN(CCCC(=O)c2ccc(F)cc2)CC1,inactive
5,O=C(O)CCCc1ccccc1,inactive
6,CC(C(=O)O)c1ccc2c(c1)Cc1cccnc1O2 (stereo not drawn),inactive
7,NS(=O)(=O)c1cc(-c2nn[nH]n2)c(NCc2cccs2)cc1Cl,inactive
8,CCOc1cc(NC(C)=O)ccc1C(=O)OC,inactive
9,Cc1c(N(C)C)c(=O)n(-c2ccccc2)n1C,inactive
10,O=C(Cn1ccnc1[N+](=O)[O-])NCc1ccccc1,inactive
11,COc1ccccc1Oc1c(NS(=O)(=O)c2ccc(C(C)(C)C)cc2)nc(-c2ncccn2)nc1OCCO,inactive
12,O=S1(=O)OC(c2ccc(O)cc2)(c2ccc(O)cc2)c2ccccc21,inactive
13,CC1CC(OC(=O)c2ccccc2O)CC(C)(C)C1 (stereo not drawn),inactive
14,Cc1cc(C)nc(NS(=O)(=O)c2ccc(N)cc2)n1,inactive
15,C[C@@H](N)C(=O)O,inactive
16,Cc1cc(O)cc(C)c1Cl,inactive
17,CC(=O)NCc1c(I)c(NC(C)=O)c(I)c(C(=O)O)c1I,inactive
18,CCc1cccc(CC)c1NC(=O)CN(CC(=O)O)CC(=O)O,inactive
